PubChem BioAssay (Tox21)
Inconclusive results are not listed. Where a call stands in place of a potency, no number is given. Active and inactive are the calls of the source. Unless noted, the call rests on the fitted dose curve; in most records, active means well fitted curve in the direction sought with a large enough effect in the repeat runs; inconclusive means weak or mixed curves; inactive means no such curve, though single readings can be large; an effect the other way counts as inactive or inconclusive.

Tested on: not listed separately
Test: qHTS assay to identify aromatase inhibitors - cell viability counter screen (AID 743084);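 further: cells stimulated with testosterone during compound exposure; nearly all actives have a fitted effect of over 55% in size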
Conditions: MCF-7 aro ERE viability, CellTiter-Fluor, 24 h; series mostly up to 70.3 µM

Row | SMILES | Potency
1 | O=C(CN1CCN(Cc2ccc3c(c2)OCO3)CC1)N1c2ccccc2Sc2ccccc21 | inactive
2 | CCC(CO)CO | inactive
3 | C=CCOc1cc(Cl)ccc1C(=O)NCCN(CC)CC | inactive
4 | CC(=O)OCCCc1ccccc1 | inactive
5 | O=C(O)/C=C/c1ccccc1 | inactive
6 | C[Si]1(C)N[Si](C)(C)N[Si](C)(C)N1 | inactive
7 | N#CCCOCCOCCC#N | inactive
8 | CC(C)CCC(=O)CCC(C)C | inactive
9 | O=C1OC(=O)c2cc(Oc3ccc4c(c3)C(=O)OC4=O)ccc21 | inactive

Target: Aryl hydrocarbon receptor (Homo sapiens) (UniProt P35869)
Test: qHTS assay to identify small molecule that activate the aryl hydrocarbon receptor (AhR) signaling pathway (AID 743085);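 further: HG2L7.5c1 human HepG2 liver cells with stably integrated DRE-driven firefly reporter; nearly all actives have a fitted effect of over 15% in size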
Conditions: HepG2 AhR-luc (HG2L7.5c1), luciferase, 24 h; series mostly up to 70.3 µM
Method in brief: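 Compounds were tested in HepG2 hepatocellular carcinoma cells harbouring a stably integrated luciferase gene under control of 20 DREs. Increased reporter signal after 24 h treatment at 37C was taken as AhR activation.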

Aryl hydrocarbon receptor (Homo sapiens), sequence (P35869 whole entry, looked up): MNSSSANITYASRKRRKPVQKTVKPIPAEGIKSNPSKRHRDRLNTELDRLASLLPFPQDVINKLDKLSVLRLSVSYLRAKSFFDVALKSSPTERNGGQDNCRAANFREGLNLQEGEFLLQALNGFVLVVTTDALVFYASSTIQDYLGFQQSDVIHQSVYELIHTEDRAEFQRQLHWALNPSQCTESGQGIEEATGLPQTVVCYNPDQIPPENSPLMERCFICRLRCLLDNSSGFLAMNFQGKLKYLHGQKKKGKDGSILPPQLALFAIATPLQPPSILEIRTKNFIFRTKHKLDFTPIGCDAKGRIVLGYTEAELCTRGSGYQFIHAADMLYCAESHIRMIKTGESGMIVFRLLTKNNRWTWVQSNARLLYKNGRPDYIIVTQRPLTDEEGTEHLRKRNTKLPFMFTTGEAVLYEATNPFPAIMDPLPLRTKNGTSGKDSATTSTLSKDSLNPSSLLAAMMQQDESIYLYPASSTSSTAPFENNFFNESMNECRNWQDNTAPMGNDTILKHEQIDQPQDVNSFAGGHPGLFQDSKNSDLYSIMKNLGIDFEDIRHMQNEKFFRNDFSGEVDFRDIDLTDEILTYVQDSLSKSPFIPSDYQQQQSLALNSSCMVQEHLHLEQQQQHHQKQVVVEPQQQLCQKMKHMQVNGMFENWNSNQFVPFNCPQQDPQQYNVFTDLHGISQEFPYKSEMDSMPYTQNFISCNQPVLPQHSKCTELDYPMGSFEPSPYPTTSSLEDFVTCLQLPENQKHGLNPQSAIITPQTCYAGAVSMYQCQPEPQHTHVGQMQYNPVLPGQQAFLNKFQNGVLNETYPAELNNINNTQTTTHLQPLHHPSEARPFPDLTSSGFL

Row | SMILES | Potency
10 | CC(CC(=O)O)CC(C)(C)C (configuration not stated) | inactive
11 | CCOC(=O)CC#N | inactive
12 | CC(C)COC(=O)/C=C/c1ccccc1 | inactive
13 | CNC(=O)C(c1ccccc1)c1ccccc1 | inactive

Tested on: not listed separately
Test: qHTS assay to identify small molecule that activate the aryl hydrocarbon receptor (AhR) signaling pathway - cell viability counter screen (AID 743086);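 further: HepG2 liver cells carrying the AhR DRE luciferase reporter; nearly all actives have a fitted effect of over 45% in size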
Conditions: HepG2-AhR-luc viability, CellTiter-Fluor, 24 h; series mostly up to 70.3 µM
Method in brief: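 HepG2-AhR-luc (HG2L7.5c1) cells, 4000/well, treated 24 h at 37 C with compound; viability measured as CellTiter-Fluor fluorescence after 30 min in the same wells as the luciferase read.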

Row | SMILES | Potency
14 | CC(=O)N(CC(O)CO)c1c(I)c(C(=O)NCC(O)CO)c(I)c(C(=O)NCC(O)CO)c1I (configuration not stated) | inactive
15 | CC(CC(=O)O)CC(C)(C)C (configuration not stated) | inactive
16 | c1ccc(CNc2ncnc3nc[nH]c23)cc1 | inactive
17 | CC(=O)OC(C)(C)Cc1ccccc1 | inactive
18 | Cc1cccc(NC(=S)N(C)C)c1 | inactive
19 | CCC(C)(CCC(C)C)C(=O)[O-].CCC(C)(CCC(C)C)C(=O)[O-].[Zn+2] (configuration not stated) | inactive
20 | CC(C)COC(=O)/C=C/c1ccccc1 | inactive
21 | CNC(=O)C(c1ccccc1)c1ccccc1 | inactive
22 | CC(C)=CC(C)(C)C | inactive
23 | C/C=C(\C)C(=O)OCC/C=C\CC | inactive

Target: Peroxisome proliferator-activated receptor gamma (Homo sapiens) (UniProt P37231)
Test: qHTS assay to identify small molecule agonists of the peroxisome proliferator-activated receptor gamma (PPARg) signaling pathway (AID 743094; active means well fitted activation curve with a large enough effect in the signal ratio in the repeat runs, not every such curve was filed as active; the % refers to the signal ratio)
Conditions: HEK293H PPARg-UAS-bla, beta-lactamase FRET ratio, 17 h; series mostly up to 57 µM
Method in brief: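 Cell-based bla reporter, HEK293H background, PPARg-driven UAS. Pre-incubation 5 h, 37C, 5% CO2. Compound 17 h, 37C. Substrate 1 h RT; fluorescence.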

Peroxisome proliferator-activated receptor gamma (Homo sapiens), sequence (P37231 whole entry, looked up): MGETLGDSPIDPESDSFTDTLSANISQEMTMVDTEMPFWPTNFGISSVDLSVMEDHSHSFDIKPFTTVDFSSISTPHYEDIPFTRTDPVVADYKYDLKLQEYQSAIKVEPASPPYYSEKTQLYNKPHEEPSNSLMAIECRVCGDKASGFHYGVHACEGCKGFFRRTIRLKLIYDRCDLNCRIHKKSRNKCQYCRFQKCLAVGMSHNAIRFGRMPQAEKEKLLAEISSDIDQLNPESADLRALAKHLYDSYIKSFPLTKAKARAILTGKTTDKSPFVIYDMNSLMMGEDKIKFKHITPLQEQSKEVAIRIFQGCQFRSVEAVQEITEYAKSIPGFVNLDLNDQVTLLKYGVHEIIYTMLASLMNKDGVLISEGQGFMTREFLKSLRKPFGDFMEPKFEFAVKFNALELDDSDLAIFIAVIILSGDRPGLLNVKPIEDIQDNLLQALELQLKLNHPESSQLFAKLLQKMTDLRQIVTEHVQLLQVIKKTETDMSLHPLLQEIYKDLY

Row | SMILES | outcome
24 | CC(=O)N(CC(O)CO)c1c(I)c(C(=O)NCC(O)CO)c(I)c(C(=O)NCC(O)CO)c1I (configuration not stated) | inactive
25 | CC(CC(=O)O)CC(C)(C)C (configuration not stated) | inactive
26 | CCC(CO)CO | inactive
27 | C=CCOc1cc(Cl)ccc1C(=O)NCCN(CC)CC | inactive
28 | CCOC(=O)CC#N | inactive
29 | O=C(O)/C=C/c1ccccc1 | inactive
30 | C[Si]1(C)N[Si](C)(C)N[Si](C)(C)N1 | inactive
31 | N#CCCOCCOCCC#N | inactive
32 | CC(C)CCC(=O)CCC(C)C | inactive
33 | O=C1OC(=O)c2cc(Oc3ccc4c(c3)C(=O)OC4=O)ccc21 | inactive
34 | COc1cc([N+](=O)[O-])ccc1N | inactive

Target: Peroxisome proliferator-activated receptor gamma (Homo sapiens) (UniProt P37231)
Test: qHTS assay to identify small molecule antagonists of the peroxisome proliferator-activated receptor gamma (PPARg) signaling pathway (AID 743191; calls by dose curve; further: nearly all actives have a fitted effect of over 30% in size)
Conditions: HEK293H PPARg-UAS-bla, beta-lactamase ratio, antagonist, 17 h; series mostly up to 62.6 µM
Method in brief: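 GeneBLAzer PPARg UAS-bla HEK293H cells, 5 h post-plating, exposed to compounds 17 h at 37C. LiveBLAzer B/G FRET substrate added for 1 h at room temperature; beta-lactamase reporter read by fluorescence intensity.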

Row | SMILES | Potency
35 | c1ccccc1 | inactive
36 | CCCCCN(CCCOC)C(=O)C(CCC(=O)O)NC(=O)c1ccc(Cl)c(Cl)c1 (configuration not stated) | inactive
37 | O=C(CN1CCN(Cc2ccc3c(c2)OCO3)CC1)N1c2ccccc2Sc2ccccc21 | inactive
38 | CC(=O)N(CC(O)CO)c1c(I)c(C(=O)NCC(O)CO)c(I)c(C(=O)NCC(O)CO)c1I (configuration not stated) | inactive
39 | CCC(CO)CO | inactive
40 | Cc1nc2n(c(=O)c1CCN1CCC(C(=O)c3ccc(F)cc3)CC1)CCS2 | inactive
41 | CCOC(=O)CC#N | inactive
42 | Nc1ccc(C(=O)OCC(O)CO)cc1 (configuration not stated) | inactive
43 | O=C(O)c1ccc(OCCN2CCCCC2)cc1 | inactive
44 | Cc1ccc(C(=O)C(=O)O)cc1C | inactive
45 | CC(=O)OC[C@H]1O[C@@H](OC(C)=O)[C@H](OC(C)=O)[C@@H]1OC(C)=O | inactive
46 | CC(C)CCC(=O)CCC(C)C | inactive
47 | CC(=O)N1CCN(c2ccc(O)cc2)CC1 | inactive

Tested on: not listed separately
Test: qHTS assay to identify small molecule antagonists of the peroxisome proliferator-activated receptor gamma (PPARg) signaling pathway - cell viability counter screen (AID 743194); further: nearly all actives have a fitted effect of over 55% in size
Conditions: PPARg-bla HEK293H viability, CellTiter-Glo luminescence, 17 h, co-treated with 50 nM rosiglitazone; series mostly up to 62.6 µM
Method in brief: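 Cytotoxicity counter screen in PPARg-bla HEK293H cells, same wells as reporter assay. Compounds plus 50 nM rosiglitazone (final) for 17 h at 37 C, then viability read by CellTiter-Glo luminescence.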

Row | SMILES | outcome
48 | c1ccccc1 | inactive
49 | CCCCCN(CCCOC)C(=O)C(CCC(=O)O)NC(=O)c1ccc(Cl)c(Cl)c1 (configuration not stated) | inactive
50 | CCN(CC)C(=O)C1CN2CCc3cc(OC)c(OC)cc3C2CC1OC(C)=O (configuration not stated) | inactive
51 | O=C(CN1CCN(Cc2ccc3c(c2)OCO3)CC1)N1c2ccccc2Sc2ccccc21 | inactive
52 | CC(=O)N(CC(O)CO)c1c(I)c(C(=O)NCC(O)CO)c(I)c(C(=O)NCC(O)CO)c1I (configuration not stated) | inactive
53 | CC(CC(=O)O)CC(C)(C)C (configuration not stated) | inactive
54 | c1ccc(CNc2ncnc3nc[nH]c23)cc1 | inactive
55 | CC(=O)OC(C)(C)Cc1ccccc1 | inactive
56 | C=CCOc1cc(Cl)ccc1C(=O)NCCN(CC)CC | inactive
57 | Cc1nc2n(c(=O)c1CCN1CCC(C(=O)c3ccc(F)cc3)CC1)CCS2 | inactive
58 | CCOC(=O)CC#N | inactive
59 | CC(=O)OCCCc1ccccc1 | inactive
60 | CC(C)C(=O)Nc1cccc(C(F)(F)F)c1 | inactive
61 | Cc1cccc(NC(=S)N(C)C)c1 | inactive
62 | CC(C)COC(=O)/C=C/c1ccccc1 | inactive
63 | Nc1ccc(C(=O)OCC(O)CO)cc1 (configuration not stated) | inactive
64 | O=S(=O)(O)c1cc(O)ccc1O | inactive
65 | O=C(O)c1ccc(OCCN2CCCCC2)cc1 | inactive

Row | SMILES | outcome
66 | O=C(O)/C=C/c1ccccc1 | inactive
67 | CCCCCCCCCCCCCCCCCCN(C)C | inactive
68 | C[Si]1(C)N[Si](C)(C)N[Si](C)(C)N1 | inactive
69 | Cc1ccc(C(=O)C(=O)O)cc1C | inactive
70 | CNC(=O)C(c1ccccc1)c1ccccc1 | inactive
71 | CCCCC(CC)CNC(=O)CC(C)OC(=O)CCC(=O)O (configuration not stated) | inactive
72 | CC(=O)OC[C@H]1O[C@@H](OC(C)=O)[C@H](OC(C)=O)[C@@H]1OC(C)=O | inactive
73 | N#CCCOCCOCCC#N | inactive
74 | CC(C)CCC(=O)CCC(C)C | inactive
75 | Nc1nc(=O)n([C@@H]2O[C@H](CO)[C@@H](O)[C@@H]2F)cc1I | inactive
76 | CCOC(=O)C(=O)c1csc(NC=O)n1 | inactive
77 | CC(C)=CC(C)(C)C | inactive
78 | O=C1OC(=O)c2cc(Oc3ccc4c(c3)C(=O)OC4=O)ccc21 | inactive
79 | CC(=O)N1CCN(c2ccc(O)cc2)CC1 | inactive
80 | COc1ccc(OC)c(NC(=O)CC(C)=O)c1 | inactive
81 | CO/N=C(/C(=O)N[C@@H]1C(=O)N2C(C(=O)O)=C(Cn3nnc(C)n3)CS[C@H]12)c1csc(N)n1 | inactive
82 | C/C=C(\C)C(=O)OCC/C=C\CC | inactive
